Laboratory results reported in the supplement of paper PMC10849652.
About 8,800 targets were measured; listed, in parts, are those with a hit and a random draw of the rest. About 0.5% of all pairs of compound and target were hits.

Legend:
Assay in all cases: log2 fold change, soluble protein after heating vs DMSO (PISA); higher = thermal stabilisation; K562 lysate, 10 uM; active = over 0.2 and 3.5 SD of the protein, either way, in both replicates (recomputed)
vemurafenib = compound: CCCS(=O)(=O)Nc1ccc(F)c(C(=O)c2c[nH]c3ncc(-c4ccc(Cl)cc4)cc23)c1F [vemurafenib]
In short: (§1)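 A 30 min treatment with 10 μM compound was applied to crude K562 extract at 1 mg/mL protein in PBS pH 7.4 with 1 mM MgCl2. Heating for 3 min spanned 48°C-58°C, after which aliquots were pooled, adjusted to 0.5% NP-40 at 4°C and spun at 21,000xg for 90 min. TMTpro 16plex LC-MS/MS of the supernatant, with channel sums equalised, gave values recorded as log-two fold change in thermal stability against solvent controls, from duplicates.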

[1] = compound: CCCS(=O)(=O)Nc1ccc(F)c(C(=O)c2c[nH]c3ncc(Cl)cc23)c1F
In short: as §1

barasertib = compound: CCN(CCCOc1ccc2c(Nc3cc(CC(=O)Nc4cccc(F)c4)[nH]n3)ncnc2c1)CCOP(=O)(O)O [barasertib]
In short: as §1

[2] = compound: CC[C@@H]1C(=O)N(C)c2cnc(Nc3ccc(C(=O)NC4CCN(C)CC4)cc3OC)nc2N1C1CCCC1
In short: as §1

volasertib = compound: CC[C@@H]1C(=O)N(C)c2cnc(Nc3ccc(C(=O)N[C@H]4CC[C@H](N5CCN(CC6CC6)CC5)CC4)cc3OC)nc2N1C(C)C [volasertib]
In short: as §1

[3] = compound: CCn1c(C(=O)N(C2CC2)C2CC2)cc2c3c(ncn3C)c(Nc3cc(C)n(C)n3)nc21
In short: as §1

[4] = compound: CCn1cc(-c2ccnc3[nH]c(-c4cccc(CN(C)C)c4)cc23)c(-c2ccc(NC(=O)N(C)C)cc2)n1
In short: as §1

[5] = compound: CN1CCC(CNc2ccc3ncc(-c4cccc(OC(F)(F)F)c4)n3n2)CC1
In short: as §1

saracatinib = compound: CN1CCN(CCOc2cc(OC3CCOCC3)c3c(Nc4c(Cl)ccc5c4OCO5)ncnc3c2)CC1 [saracatinib]
In short: as §1

sotrastaurin = compound: CN1CCN(c2nc(C3=C(c4c[nH]c5ccccc45)C(=O)NC3=O)c3ccccc3n2)CC1 [sotrastaurin]
In short: as §1

alvocidib = compound: CN1CC[C@H](c2c(O)cc(O)c3c(=O)cc(-c4ccccc4Cl)oc23)[C@H](O)C1 [alvocidib]
In short: as §1

Tubastatin A = compound: CN1CCc2c(c3ccccc3n2Cc2ccc(C(=O)NO)cc2)C1 [Tubastatin A]
In short: as §1

[6] = compound: CNC(=O)C1=CC=CC=C1NC2=NC(=NC=C2Cl)NC3=C(C=C(C=C3)N4CCOCC4)OC
In short: as §1

defactinib = compound: CNC(=O)c1ccc(Nc2ncc(C(F)(F)F)c(NCc3nccnc3N(C)S(C)(=O)=O)n2)cc1 [defactinib]
In short: as §1

[7] = compound: CNc1nc(-c2ccc3c(N)n[nH]c3c2)cc(N2C[C@@H](C(=O)NC3CCCCC3)CC[C@H]2C)n1
In short: as §1

encorafenib = compound: COC(=O)N[C@@H](C)CNc1nccc(-c2cn(C(C)C)nc2-c2cc(Cl)cc(NS(C)(=O)=O)c2F)n1 [encorafenib]
In short: as §1

[8] = compound: COC(=O)[C@H](CCSC)NC(=O)C1=C(C=C(C=C1)NC[C@H](CS)N)C2=CC=CC=C2
In short: as §1

alisertib = compound: COc1cc(Nc2ncc3c(n2)-c2ccc(Cl)cc2C(c2c(F)cccc2OC)=NC3)ccc1C(=O)O [alisertib]
In short: as §1

[9] = compound: COc1cc2nc(-c3cc(F)ccc3O)nc(N[C@@H]3CNC[C@H]3C(C)(C)O)c2cc1OC
In short: as §1

gefitinib = compound: COc1cc2ncnc(Nc3ccc(F)c(Cl)c3)c2cc1OCCCN1CCOCC1 [gefitinib]
In short: as §1

Measured: log2 fold change

CDK5RAP3 isoform 4 (UniProt Q96JB5)
Chain of UniProt Q96JB5 (Q96JB5 whole entry, looked up): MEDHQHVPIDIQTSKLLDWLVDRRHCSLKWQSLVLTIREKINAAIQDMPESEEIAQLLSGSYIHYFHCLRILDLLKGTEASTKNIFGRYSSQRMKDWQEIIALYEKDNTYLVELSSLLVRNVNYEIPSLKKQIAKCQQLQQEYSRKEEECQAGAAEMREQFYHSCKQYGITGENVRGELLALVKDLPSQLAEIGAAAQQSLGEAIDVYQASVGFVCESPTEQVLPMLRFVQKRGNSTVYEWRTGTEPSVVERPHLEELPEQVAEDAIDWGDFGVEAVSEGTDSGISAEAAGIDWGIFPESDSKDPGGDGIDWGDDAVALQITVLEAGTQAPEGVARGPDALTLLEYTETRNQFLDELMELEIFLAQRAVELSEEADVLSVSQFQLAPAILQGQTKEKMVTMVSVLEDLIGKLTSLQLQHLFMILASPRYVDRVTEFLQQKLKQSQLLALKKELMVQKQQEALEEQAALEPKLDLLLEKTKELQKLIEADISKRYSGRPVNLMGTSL
active: [4] -0.313
inactive: vemurafenib 0.023 | [1] 0.013 | barasertib 0.022 | [2] -0.008 | volasertib -0.051 | [3] 0.029 | [5] 0.216 | saracatinib -0.002 | sotrastaurin -0.021 | alvocidib -0.118 | Tubastatin A 0.038 | [6] -0.007 | defactinib -0.021 | [7] 0.021 | encorafenib 0.007 | [8] 0.094 | alisertib 0.006 | [9] 0.026 | gefitinib -0.024

CHCHD4 isoform 2 (UniProt Q8N4Q1)
Chain of UniProt Q8N4Q1 (Q8N4Q1 whole entry, looked up): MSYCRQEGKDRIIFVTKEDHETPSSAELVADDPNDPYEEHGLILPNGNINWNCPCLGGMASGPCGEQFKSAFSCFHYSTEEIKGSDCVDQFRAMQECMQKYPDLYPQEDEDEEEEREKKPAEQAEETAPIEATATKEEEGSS
active: [4] -0.415
inactive: vemurafenib 0.144 | [1] 0.015 | barasertib 0.109 | [2] 0.072 | volasertib 0.057 | [3] -0.1 | [5] 0.228 | saracatinib 0.05 | sotrastaurin -0.007 | alvocidib -0.145 | Tubastatin A 0.026 | [6] 0.027 | defactinib -0.044 | [7] 0.045 | encorafenib 0.062 | [8] -0.039 | alisertib 0.024 | [9] 0.016 | gefitinib -0.015

CES2 isoform 4 (UniProt O00748)
Chain of UniProt O00748 (O00748 whole entry, looked up): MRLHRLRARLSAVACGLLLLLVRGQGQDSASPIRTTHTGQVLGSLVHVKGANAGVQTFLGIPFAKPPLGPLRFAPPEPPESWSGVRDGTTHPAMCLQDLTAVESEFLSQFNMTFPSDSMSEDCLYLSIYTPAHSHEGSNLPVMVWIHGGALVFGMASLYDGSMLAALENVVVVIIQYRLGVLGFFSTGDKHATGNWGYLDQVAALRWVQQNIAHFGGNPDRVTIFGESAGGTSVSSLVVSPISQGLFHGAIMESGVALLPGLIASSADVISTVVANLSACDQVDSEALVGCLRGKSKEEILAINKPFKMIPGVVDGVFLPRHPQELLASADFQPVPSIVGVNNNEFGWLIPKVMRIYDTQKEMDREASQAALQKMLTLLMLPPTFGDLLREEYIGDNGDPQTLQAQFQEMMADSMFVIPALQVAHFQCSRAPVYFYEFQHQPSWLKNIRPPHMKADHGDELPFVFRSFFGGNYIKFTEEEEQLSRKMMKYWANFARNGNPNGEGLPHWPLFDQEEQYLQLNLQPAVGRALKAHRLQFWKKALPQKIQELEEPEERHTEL
inactive: vemurafenib 0.03 | [1] -0.024 | barasertib -0.052 | [2] -0.012 | volasertib 0.004 | [3] -0.046 | [4] 0.002 | [5] 0.034 | saracatinib -0.001 | sotrastaurin -0.017 | alvocidib 0.021 | Tubastatin A -0.065 | [6] 0.09 | defactinib -0.111 | [7] 0.219 | encorafenib 0.075 | [8] 0.01 | alisertib -0.084 | [9] -0.002 | gefitinib -0.061

CBFA2T3 (UniProt O75081)
Chain of UniProt O75081 (O75081 whole entry, looked up): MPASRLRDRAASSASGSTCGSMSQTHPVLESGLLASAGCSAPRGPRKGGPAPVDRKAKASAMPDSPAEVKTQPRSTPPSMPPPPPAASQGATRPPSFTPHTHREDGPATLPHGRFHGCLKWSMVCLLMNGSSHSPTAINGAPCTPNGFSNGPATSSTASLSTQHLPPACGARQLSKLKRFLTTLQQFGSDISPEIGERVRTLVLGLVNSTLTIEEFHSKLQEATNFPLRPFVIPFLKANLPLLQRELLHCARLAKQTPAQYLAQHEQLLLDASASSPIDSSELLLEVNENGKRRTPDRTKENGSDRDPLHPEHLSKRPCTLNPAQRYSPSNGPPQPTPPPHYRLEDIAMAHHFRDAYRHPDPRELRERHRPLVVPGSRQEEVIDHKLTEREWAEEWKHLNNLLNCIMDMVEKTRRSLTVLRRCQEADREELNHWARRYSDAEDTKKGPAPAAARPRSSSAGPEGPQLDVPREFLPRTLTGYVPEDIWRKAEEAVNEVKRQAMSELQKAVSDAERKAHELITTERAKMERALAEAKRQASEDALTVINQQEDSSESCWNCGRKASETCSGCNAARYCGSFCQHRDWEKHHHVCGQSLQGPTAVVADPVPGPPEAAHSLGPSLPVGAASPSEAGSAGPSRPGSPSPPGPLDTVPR
inactive: vemurafenib -0.043 | [1] 0.018 | barasertib -0.055 | [2] 0.003 | volasertib -0.02 | [3] -0.007 | [4] -0.023 | [5] -0.018 | saracatinib 0.021 | sotrastaurin 0.015 | alvocidib -0.039 | Tubastatin A -0.131 | [6] 0.028 | defactinib 0.004 | [7] 0.051 | encorafenib 0.056 | [8] 0.037 | alisertib 0.031 | [9] -0.042 | gefitinib 0.018

CDS2 (UniProt O95674)
Chain of UniProt O95674 (O95674 whole entry, looked up): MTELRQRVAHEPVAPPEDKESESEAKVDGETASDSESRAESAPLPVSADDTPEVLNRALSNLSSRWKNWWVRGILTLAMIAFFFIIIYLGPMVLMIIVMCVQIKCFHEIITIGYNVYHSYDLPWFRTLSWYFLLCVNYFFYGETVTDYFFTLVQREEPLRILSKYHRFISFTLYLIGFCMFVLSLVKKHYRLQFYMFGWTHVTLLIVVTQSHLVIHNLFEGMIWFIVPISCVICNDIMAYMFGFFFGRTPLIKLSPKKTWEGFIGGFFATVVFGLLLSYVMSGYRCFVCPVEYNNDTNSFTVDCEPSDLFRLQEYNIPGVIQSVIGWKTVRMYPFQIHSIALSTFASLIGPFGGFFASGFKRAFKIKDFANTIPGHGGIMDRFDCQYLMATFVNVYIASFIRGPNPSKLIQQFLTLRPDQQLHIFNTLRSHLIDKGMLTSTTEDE
inactive: vemurafenib 0.09 | [1] 0.041 | barasertib 0.027 | [2] 0.026 | volasertib 0.005 | [3] -0.006 | [4] 0.015 | [5] 0.004 | saracatinib -0.053 | sotrastaurin 0.037 | alvocidib -0.037 | Tubastatin A 0.116 | [6] -0.036 | defactinib 0.04 | [7] -0.021 | encorafenib 0.027 | [8] 0.007 | alisertib 0.012 | [9] 0.033 | gefitinib 0

CFDP1 (UniProt Q9UEE9)
Chain of UniProt Q9UEE9 (Q9UEE9 whole entry, looked up): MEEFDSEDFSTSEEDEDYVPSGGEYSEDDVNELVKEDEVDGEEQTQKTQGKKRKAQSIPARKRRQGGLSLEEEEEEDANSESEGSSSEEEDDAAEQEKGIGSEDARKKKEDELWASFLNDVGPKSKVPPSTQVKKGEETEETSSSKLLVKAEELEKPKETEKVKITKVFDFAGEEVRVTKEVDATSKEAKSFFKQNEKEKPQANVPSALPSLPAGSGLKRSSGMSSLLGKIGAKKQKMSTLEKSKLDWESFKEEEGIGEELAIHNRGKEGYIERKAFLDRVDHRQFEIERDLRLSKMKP
active: [4] -0.311
inactive: vemurafenib -0.02 | [1] -0.008 | barasertib -0.066 | [2] 0.025 | volasertib 0.039 | [3] -0.015 | [5] 0.105 | saracatinib -0.007 | sotrastaurin 0.024 | alvocidib -0.104 | Tubastatin A 0.057 | [6] 0.042 | defactinib -0.01 | [7] -0.051 | encorafenib 0.005 | [8] -0.021 | alisertib -0.013 | [9] 0.015 | gefitinib -0.005

CASP3 (UniProt P42574)
Chain of UniProt P42574 (P42574 whole entry, looked up): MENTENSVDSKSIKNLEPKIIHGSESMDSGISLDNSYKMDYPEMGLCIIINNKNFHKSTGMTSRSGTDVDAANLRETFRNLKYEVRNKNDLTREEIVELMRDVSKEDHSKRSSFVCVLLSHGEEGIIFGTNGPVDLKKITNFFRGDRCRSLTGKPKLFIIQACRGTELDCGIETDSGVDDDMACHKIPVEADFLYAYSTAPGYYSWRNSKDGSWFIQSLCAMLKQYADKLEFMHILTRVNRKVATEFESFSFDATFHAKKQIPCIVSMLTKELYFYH
inactive: vemurafenib 0.002 | [1] 0.015 | barasertib -0.024 | [2] 0.034 | volasertib 0.013 | [3] -0.011 | [5] -0.049 | saracatinib -0.036 | sotrastaurin -0.013 | alvocidib 0.045 | Tubastatin A 0.056 | [6] 0.066 | defactinib 0.008 | [7] 0.064 | encorafenib 0.011 | [8] -0.061 | alisertib -0.037 | [9] 0.001 | gefitinib -0.001
active: [4] 0.279

CCNH (UniProt P51946)
Chain of UniProt P51946 (P51946 whole entry, looked up): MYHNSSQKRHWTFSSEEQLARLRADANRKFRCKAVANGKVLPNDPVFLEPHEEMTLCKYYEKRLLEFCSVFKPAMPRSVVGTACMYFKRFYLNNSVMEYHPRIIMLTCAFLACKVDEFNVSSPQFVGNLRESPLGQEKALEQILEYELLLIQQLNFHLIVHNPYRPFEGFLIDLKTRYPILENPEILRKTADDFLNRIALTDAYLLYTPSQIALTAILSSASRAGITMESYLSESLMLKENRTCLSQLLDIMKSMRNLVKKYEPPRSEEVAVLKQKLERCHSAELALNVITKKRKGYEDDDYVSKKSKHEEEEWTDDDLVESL
inactive: vemurafenib -0.025 | [1] 0.001 | barasertib -0.035 | [2] 0.036 | volasertib 0.003 | [3] -0.034 | [4] 0.054 | [5] -0.062 | saracatinib -0.036 | sotrastaurin 0.033 | alvocidib 0.006 | Tubastatin A 0.016 | [6] -0.015 | defactinib 0.026 | [7] -0.018 | encorafenib 0.033 | [8] -0.047 | alisertib -0.005 | [9] -0.007 | gefitinib 0.024
